The values below come from PubChem BioAssay (EPA / NIEHS).

In experiment [1] the target is human Retinoid X Receptor beta (RXRb), RXRB (gene 6257) (UniProt P28702). As to the kind of experiment: ATG_RXRb_TRANS: Attagene TRANS-FACTORIAL HepG2 Assay for human Retinoid X Receptor beta (RXRb) (AID 2283013). The method, boiled down: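 HepG2 cells were transiently transfected with multiplexed GAL4-UAS reporters and a chimeric RXRb-Gal4 construct, then exposed for 24 h. Reporter mRNA was quantified by RT-PCR, FAM labeling, HpaI digestion and capillary electrophoresis; gain of signal was scored against DMSO.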

Experiment [2] has as its target human Thyroid Receptor alpha (THRa1), THRA (gene 7067) (UniProt P10827). As to the kind of experiment: ATG_THRa1_TRANS: Attagene TRANS-FACTORIAL HepG2 Assay for human Thyroid Receptor alpha (THRa1) (AID 2283014). The procedure, abridged: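 Transient HepG2 transfection, NR-Gal4 chimera driving GAL4-UAS reporters; 24 h compound exposure; total RNA, oligo(dT) RT, PCR, fluorescent primer extension, capillary electrophoresis. Upward direction vs DMSO control.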

Read-out in experiment [3]: E-selectin (Homo sapiens) (UniProt P16581)
The experiment is described as follows: BSK_3C_Eselectin: BioMAP Diversity Plus: 3C Assay for Eselectin Biomarker Activity (AID 2283015; active = hit-call score of the fitted dose curve at least 0.9, where 1 is the maximum; inactive = score below 0.9;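 as to outcome: cell surface E-selectin protein quantified by ELISA 24 h after dosing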). Conditions: primary human endothelial cells (HUVEC); actives raise or lower the signal. The procedure, abridged:
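HUVEC, 3C stimulation; compound exposure 24 h; E-selectin by ELISA; gain- or loss-of-signal fitted bidirectionally vs DMSO baseline.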

Read-out in experiment [4]: Interleukin-1 alpha (IL1a), IL1A (gene 3552)
The experiment is described as follows: BSK_BE3C_IL1a: BioMAP Diversity Plus: BE3C Assay for Interleukin-1 alpha (IL1a) Biomarker Activity (AID 2283016; active = hit-call score of the fitted dose curve at least 0.9, where 1 is the maximum; inactive = score below 0.9). Conditions: primary human bronchial epithelial cells; actives raise or lower the signal. The procedure, abridged: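 Human primary bronchial epithelial cells, 24 h chemical exposure; IL-1a quantified by ELISA, fitted bidirectionally against DMSO. Cytotoxicity assessed in parallel by SRB total-protein staining at the time of measurement.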

Read-out in experiment [5]: Monocyte Chemoattractant Protein-1 (MCP1), CCL2 (gene 6347)
The experiment is described as follows: BSK_3C_MCP1: BioMAP Diversity Plus: 3C Assay for Monocyte Chemoattractant Protein-1 (MCP1) Biomarker Activity (AID 2283017; active = hit-call score of the fitted dose curve at least 0.9, where 1 is the maximum; inactive = score below 0.9). Conditions: primary human endothelial cells (HUVEC); actives raise or lower the signal. The method, boiled down:
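HUVEC, 3C system; 24 h chemical exposure; MCP-1 by ELISA; bidirectional curve fit vs DMSO baseline.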

Read-out in experiment [6]: Monocyte Chemoattractant Protein-1 (MCP1), CCL2 (gene 6347)
As to the kind of experiment: BSK_4H_MCP1: BioMAP Diversity Plus: 4H Assay for Monocyte Chemoattractant Protein-1 (MCP1) Biomarker Activity (AID 2283018; active = hit-call score of the fitted dose curve at least 0.9, where 1 is the maximum; inactive = score below 0.9). Conditions: primary human endothelial cells (HUVEC); actives raise or lower the signal. The procedure, abridged: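 Human umbilical vein endothelial cells (4H system) exposed to chemicals for 24 h in 96-well format. MCP-1 measured by ELISA; bidirectional fitting against DMSO, with SRB total-protein staining in parallel cultures for cytotoxicity.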

Read-out in experiment [7]: Human Leukocyte Antigen - DR isotype (HLADR), HLA-DRA (gene 3122)
As to the kind of experiment: BSK_3C_HLADR: BioMAP Diversity Plus: 3C Assay for Human Leukocyte Antigen - DR isotype (HLADR) Biomarker Activity (AID 2283019; active = hit-call score of the fitted dose curve at least 0.9, where 1 is the maximum; inactive = score below 0.9;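 as to outcome: ELISA of cell-surface HLA-DR on HUVEC 24 h after dosing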). Conditions: primary human endothelial cells (HUVEC); actives raise or lower the signal. The procedure, abridged:
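HUVEC, 3C stimulation, 24 h post-dose; HLA-DR by ELISA; bidirectional curve fit vs DMSO baseline; gain or loss of signal scored.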

Read-out in experiment [8]: Interleukin-8 (IL8), CXCL8 (gene 3576)
As to the kind of experiment: BSK_3C_IL8: BioMAP Diversity Plus: 3C Assay for Interleukin-8 (IL8) Biomarker Activity (AID 2283020; active = hit-call score of the fitted dose curve at least 0.9, where 1 is the maximum; inactive = score below 0.9). Conditions: primary human endothelial cells (HUVEC); actives raise or lower the signal. The method, boiled down: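 Primary human umbilical vein endothelial cells were dosed for 24 h. IL-8 was quantified by ELISA and fitted bidirectionally against DMSO. Cytotoxicity was assessed in parallel cultures by SRB staining at 560 nm.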

Read-out in experiment [9]: Monokine induced gamma interferon (MIG), CXCL9 (gene 4283)
The experiment is described as follows: BSK_3C_MIG: BioMAP Diversity Plus: 3C Assay for Monokine induced gamma interferon (MIG) Biomarker Activity (AID 2283021; active = hit-call score of the fitted dose curve at least 0.9, where 1 is the maximum; inactive = score below 0.9;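 as to AC50: MIG protein level measured by immunoassay in the treated endothelial cultures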). Conditions: primary human endothelial cells (HUVEC); actives raise or lower the signal. The method, boiled down: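 HUVEC primary endothelial cultures dosed with chemical; MIG quantified by ELISA at 24 h. Data fitted bidirectionally against DMSO control, with parallel SRB total-protein staining for cytotoxicity.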

For experiment [10], the target named is human Vitamin D Receptor (VDR), VDR (gene 7421) (UniProt P11473). As to the kind of experiment: ATG_VDR_TRANS: Attagene TRANS-FACTORIAL HepG2 Assay for human Vitamin D Receptor (VDR) (AID 2283022). The procedure, abridged:
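RT-PCR/capillary electrophoresis read-out of reporter mRNA induction in transiently transfected HepG2; 24 h dosing; chimeric NR-Gal4 (TRANS format); gain-of-signal fit against DMSO baseline.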

Inconclusive results are not listed. Some structures have more than one record in an assay (separate samples or runs), and their calls can disagree. Calls of active or inactive are those of the source. The calls were made as follows, unless noted: active = hit-call score of the fitted dose curve at least 0.9, where 1 is the maximum; inconclusive = response in the unintended direction; inactive = score below 0.9.

human Retinoid X Receptor beta (RXRb), RXRB (gene 6257), sequence (P28702 whole entry, looked up, the tested form may be a part): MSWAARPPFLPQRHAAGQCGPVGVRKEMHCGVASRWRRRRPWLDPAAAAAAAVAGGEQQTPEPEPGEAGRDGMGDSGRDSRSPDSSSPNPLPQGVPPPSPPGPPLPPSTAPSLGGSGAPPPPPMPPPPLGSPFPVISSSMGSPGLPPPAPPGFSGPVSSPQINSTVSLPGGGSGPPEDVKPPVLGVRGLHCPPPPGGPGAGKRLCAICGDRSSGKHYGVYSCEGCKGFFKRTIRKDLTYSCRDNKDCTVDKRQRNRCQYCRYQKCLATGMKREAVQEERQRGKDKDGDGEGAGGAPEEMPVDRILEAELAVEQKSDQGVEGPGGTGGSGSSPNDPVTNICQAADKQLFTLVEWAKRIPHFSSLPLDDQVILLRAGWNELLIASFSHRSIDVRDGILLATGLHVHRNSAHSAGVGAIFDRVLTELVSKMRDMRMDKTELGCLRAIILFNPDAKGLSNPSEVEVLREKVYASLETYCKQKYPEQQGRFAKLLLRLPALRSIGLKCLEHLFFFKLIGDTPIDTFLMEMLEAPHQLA
E-selectin (Homo sapiens), sequence (P16581 whole entry, looked up): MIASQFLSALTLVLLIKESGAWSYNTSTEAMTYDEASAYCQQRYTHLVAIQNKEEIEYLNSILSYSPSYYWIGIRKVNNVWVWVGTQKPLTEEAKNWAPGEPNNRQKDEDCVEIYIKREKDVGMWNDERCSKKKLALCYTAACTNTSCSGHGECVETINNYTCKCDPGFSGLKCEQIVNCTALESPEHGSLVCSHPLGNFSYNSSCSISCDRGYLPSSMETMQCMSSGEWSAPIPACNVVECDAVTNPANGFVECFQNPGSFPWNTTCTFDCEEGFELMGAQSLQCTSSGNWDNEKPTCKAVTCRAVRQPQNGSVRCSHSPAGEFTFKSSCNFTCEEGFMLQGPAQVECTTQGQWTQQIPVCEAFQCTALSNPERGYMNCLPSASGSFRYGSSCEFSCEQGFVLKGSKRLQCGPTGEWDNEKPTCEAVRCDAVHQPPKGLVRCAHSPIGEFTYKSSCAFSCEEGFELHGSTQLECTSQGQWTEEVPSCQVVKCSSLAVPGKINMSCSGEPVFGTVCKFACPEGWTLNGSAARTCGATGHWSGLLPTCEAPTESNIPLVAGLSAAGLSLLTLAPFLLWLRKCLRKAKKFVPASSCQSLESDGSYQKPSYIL
human Vitamin D Receptor (VDR), VDR (gene 7421), sequence (P11473 whole entry, looked up, the tested form may be a part): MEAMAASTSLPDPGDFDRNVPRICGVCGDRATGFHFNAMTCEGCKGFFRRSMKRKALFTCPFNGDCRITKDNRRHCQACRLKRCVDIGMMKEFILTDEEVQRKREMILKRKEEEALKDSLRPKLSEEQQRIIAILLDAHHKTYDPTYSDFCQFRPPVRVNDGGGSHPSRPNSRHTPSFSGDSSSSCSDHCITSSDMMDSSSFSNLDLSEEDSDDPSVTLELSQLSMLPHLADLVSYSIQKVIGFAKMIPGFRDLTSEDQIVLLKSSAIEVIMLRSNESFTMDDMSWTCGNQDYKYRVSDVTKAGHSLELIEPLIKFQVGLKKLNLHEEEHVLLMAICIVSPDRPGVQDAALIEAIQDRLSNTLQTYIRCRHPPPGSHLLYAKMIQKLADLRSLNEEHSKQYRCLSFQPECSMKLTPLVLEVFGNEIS
human Thyroid Receptor alpha (THRa1), THRA (gene 7067), sequence (P10827 whole entry, looked up, the tested form may be a part): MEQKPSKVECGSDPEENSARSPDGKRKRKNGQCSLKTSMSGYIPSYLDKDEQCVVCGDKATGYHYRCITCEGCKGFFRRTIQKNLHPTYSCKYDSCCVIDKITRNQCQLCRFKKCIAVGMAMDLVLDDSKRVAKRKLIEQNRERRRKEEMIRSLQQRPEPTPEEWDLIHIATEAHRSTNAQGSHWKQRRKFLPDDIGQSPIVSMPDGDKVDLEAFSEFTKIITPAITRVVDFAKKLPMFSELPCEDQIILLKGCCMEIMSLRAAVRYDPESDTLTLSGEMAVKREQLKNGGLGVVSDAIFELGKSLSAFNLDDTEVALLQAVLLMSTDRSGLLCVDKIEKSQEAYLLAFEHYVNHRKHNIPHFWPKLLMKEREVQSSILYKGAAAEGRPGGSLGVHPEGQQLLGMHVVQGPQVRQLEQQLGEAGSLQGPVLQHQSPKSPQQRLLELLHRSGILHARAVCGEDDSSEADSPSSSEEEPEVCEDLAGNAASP

Consider `Clc1cccc(Cl)c1`, for which the outcome in [1], in [2], in experiment [3], in experiment [4], in experiment [5] and in [6] was inactive. Besides, the result in experiment [7], in experiment [8] and in experiment [9] was inactive.
For `Nc1ccc(-c2ccccc2)cc1`, the call in experiment [1] and in [2] was inactive.
As to `CCNc1nc(NCC)nc(SC)n1`, the compound was called inactive in experiment [1] and in experiment [2].
As to `CC(C)(C)c1cc([N+](=O)[O-])cc(C(C)(C)C)c1O`, the AC50 – broadly, the concentration giving half of the maximal activity seen – is 2.54 µM (active) in experiment [1], 0.549 µM (active) in [3] and 0.016 µM (active) in experiment [7]. Further, the call in experiment [2], in experiment [4], in [6], in experiment [8] and in [9] was inactive.
Consider `CC(=O)C(F)(F)C(F)(F)F`, for which the compound was classed as inactive in experiment [1] and in [2].
As to `CCOP(=S)(OCC)OP(=S)(OCC)OCC`, the AC50 in experiment [1] was 50.2 µM (active); in experiment [5], 26.5 µM (active); in experiment [6], 33.5 µM (active); in experiment [7] it was 30.4 µM (active). Also, the call in experiment [2], in [4], in [8] and in [9] was inactive.
Take `Fc1cccc(Cl)c1CCl`: the outcome in experiment [1] and in [2] was inactive.
As to `Oc1cccc(-c2ccccc2)c1`, the half-maximal activity concentration (AC50) in experiment [1] was 36.6 µM (active); in [3], 32 µM (active); in [5] it was 30.6 µM (active); in experiment [6], 20 µM (active); in experiment [7] it was 32.9 µM (active). In addition, the compound was classed as inactive in experiment [2], in [4], in experiment [8] and in [9].
For `ClCc1ccccc1CCl`, the outcome in [1] and in experiment [2] was inactive.
Consider `O=NN1CCCCCC1`, for which the compound was called inactive in experiment [1] and in experiment [2].
Take `BrCCCCBr`: the outcome in [1] and in experiment [2] was inactive.
For the compound `Nc1ccc(Br)cc1`, the call in [1] and in experiment [2] was inactive.
`O=CCCl`: the compound was called inactive in experiment [1] and in experiment [2].
As to `C1CCC(C2CCCCC2)CC1`, in experiment [1], the AC50 is 66.1 µM (active). In experiment [2], the compound was classed as inactive.
As to `Cc1cc(Cl)ccc1N`, the result in experiment [1], in [2], in [3], in experiment [4], in experiment [5] and in experiment [6] was inactive. Moreover, the result in experiment [7], in experiment [8] and in experiment [9] was inactive.
Regarding `Cl[C@H]1OCCO[C@@H]1Cl`, the compound was called inactive in experiment [1] and in experiment [2].
On to `Oc1c(Br)cc(Br)cc1Br`, for which the call in [1], in experiment [4], in experiment [6], in experiment [8] and in experiment [9] was inactive. The concentration at half-maximal activity (AC50) is 100 µM (active) in experiment [2], 27.2 µM (active) in experiment [3], 32.9 µM (active) in experiment [5] and 34.3 µM (active) in experiment [7].
`CCC(C)(C#N)N=NC(C)(C#N)CC` (stereo not given): the compound was classed as inactive in [1], in experiment [2], in experiment [3], in experiment [4], in experiment [5] and in experiment [6]. Moreover, the result in [7], in experiment [8] and in experiment [9] was inactive.
For `CCOCn1c(-c2ccc(Cl)cc2)c(C#N)c(Br)c1C(F)(F)F`, the result in experiment [1] and in [2] was inactive.
As to `NC(=O)CCl`, the compound was called inactive in [1], in experiment [2], in experiment [3], in experiment [4], in experiment [5] and in experiment [6]. For the same compound, the result in experiment [7], in [8], in [9] and in [10] was inactive.
`OC(Cc1ccccc1Cl)(Cn1cncn1)C1(Cl)CC1` (stereo not given): the result in [1], in [2], in [3], in experiment [4], in experiment [5] and in experiment [6] was inactive. The result in experiment [7], in [8], in experiment [9] and in [10] was inactive.
Turning to `O=C(O)COc1cc(Cl)c(Cl)cc1Cl`, the outcome in [1], in [2], in [4], in experiment [5], in experiment [6] and in experiment [7] was inactive. The result in experiment [8] and in experiment [9] was inactive.
As for `CNC(=O)O/N=C/C(C)(C)S(C)(=O)=O`, the compound was called inactive in experiment [1] and in experiment [2].
In the case of `C=C(C)C(=O)OCC(CC)CCCC` (stereo not given), the outcome in experiment [1] and in [2] was inactive.
On to `O=c1[nH]c(=O)n(Cl)c(=O)n1Cl`, for which the result in experiment [1] and in [2] was inactive.
Take `C=CC(=O)OCC(COC(=O)C=C)(COC(=O)C=C)COC(=O)C=C`: the half-maximal activity concentration (AC50) in experiment [1] was 100 µM (active). The compound was classed as inactive in experiment [2].
Consider `O=C1C=CC(=O)c2ccccc21`, for which the result in experiment [1] and in [2] was inactive. Also, the AC50 in experiment [3] was 4.15 µM (active); in [4], 3.75 µM (active); in experiment [6], 1.45 µM (active); in experiment [7], 2.14 µM (active); in experiment [8], 5.23 µM (active); in experiment [9], 6.7 µM (active).
As to `O=[N+]([O-])c1ccc(Nc2ccccc2)cc1`, the half-maximal activity concentration (AC50) is 12.1 µM (active) in experiment [1] and 20 µM (active) in experiment [6]. Further, the result in [2], in [4], in experiment [5], in experiment [7], in experiment [8] and in experiment [9] was inactive. Besides, the outcome in [10] was inactive.
With `Oc1cc(Cl)c(Cl)cc1Cl`, the AC50 in experiment [1] was 151 µM (active); in experiment [3], 35.4 µM (active); in [6] it was 20 µM (active); in experiment [7], 16.8 µM (active); in [8], 31.7 µM (active). Moreover, the result in experiment [2], in experiment [4] and in experiment [9] was inactive.
For the compound `C=CCN=C=S`, the compound was classed as inactive in experiment [1] and in experiment [2].
In the case of `O=C(O)CC(O)(CC(=O)O)C(=O)O`, in experiment [1], the AC50 was 1.11 µM (active) and the result was inactive. The compound was called inactive in [10].
In the case of `CCOc1cc(C=O)ccc1O`, the result in [1] and in experiment [2] was inactive.
Consider `COc1ccc([N+](=O)[O-])cc1O`, for which the outcome in experiment [1] and in experiment [2] was inactive.
Turning to `O=c1nc(O)n(Cl)c(=O)n1Cl`, the compound was called inactive in [1] and in experiment [2].
For `CNC(=O)N(C)c1nc2ccccc2s1`, the result in experiment [1] and in experiment [2] was inactive.
On to `Cc1cc(SCc2sc(-c3ccc(C(F)(F)F)c(F)c3)nc2C)ccc1OCC(=O)O`, for which the call in experiment [1], in experiment [2] and in experiment [10] was inactive.
Turning to `CC(C)C(C)(N)C#N` (stereo not given), the result in experiment [1], in [2] and in experiment [10] was inactive.
For `Oc1ccc(Cc2ccc(O)cc2)cc1`, the outcome in [1], in [2], in [4], in experiment [6], in experiment [7] and in experiment [8] was inactive. Moreover, the result in experiment [9] was inactive.
Turning to `CCCCN(CCCC)C(=S)S`, the result in [1], in experiment [2] and in experiment [10] was inactive.
